# Screening results (PubChem)
# A selection follows.
# CYP2C9 act: CYP2C9 (human) activation | recombinant CYP2C9, luciferin-H conversion, luminescence; active compounds read high; factor 1 = untreated enzyme, 0 = blocked | activation factor at 5 µM | actives 1.4% (n = 96,000) | AID 1024;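 active = activation factor of 2 or more for CYP2C9 at a 5 µM dose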
# Target sequence (P11712 whole entry, looked up): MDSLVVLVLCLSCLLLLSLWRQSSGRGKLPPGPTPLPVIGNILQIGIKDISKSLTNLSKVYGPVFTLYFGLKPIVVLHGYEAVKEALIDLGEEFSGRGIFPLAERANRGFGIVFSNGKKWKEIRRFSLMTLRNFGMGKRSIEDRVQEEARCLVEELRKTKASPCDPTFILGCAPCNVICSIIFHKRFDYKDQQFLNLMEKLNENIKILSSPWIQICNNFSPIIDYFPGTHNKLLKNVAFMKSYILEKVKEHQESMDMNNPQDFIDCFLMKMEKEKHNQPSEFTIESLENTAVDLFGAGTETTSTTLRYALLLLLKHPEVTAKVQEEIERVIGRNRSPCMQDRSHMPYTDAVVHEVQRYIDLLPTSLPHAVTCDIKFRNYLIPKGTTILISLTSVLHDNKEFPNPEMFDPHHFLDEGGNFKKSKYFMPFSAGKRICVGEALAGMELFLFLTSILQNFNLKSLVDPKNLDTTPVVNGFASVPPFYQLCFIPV
# CYP2C9 inhib: human CYP2C9 inhibition; actives 20% (n = 96,000); P11712; CYP2C9 Supersomes, luciferin-H conversion, luminescence; inhibition, % at 5 µM;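 active = blocking of liver enzyme CYP2C9 beyond about 50% at 5 µM, limit read from the data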
# CYP2C19 act: activators of human cytochrome P450 2C19. 96,000 tested, under 10 active. activation factor at 5 µM. recombinant CYP2C19, luciferin-H EGE luminescence; active compounds read high; 0 = fully inhibited enzyme, 1 = untreated enzyme. P33261;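 active = activation factor of at least 2 at 5 µM in the primary screen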
# PostGolgi yeast: growth inhibition of a yeast mutant, post-Golgi transport screen. AID 739. inhibition, % at 10 µM. post-Golgi transport phenotypic cell assay. actives 0.9% (n = 98,000);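 also: yeast cells grown in 1536-well plates; yeast grown about 18 h at 30C before absorbance read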
# PostGolgi ctrl: growth of the yeast control strain, post-Golgi counter-screen; efflux-deficient yeast background strain, growth absorbance A615, 16 h; inhibition, % at 10 µM; actives 5% (n = 98,000); AID 738
# CYP2C19 inhib: inhibitors of human CYP2C19; P33261; CYP2C19 Supersomes, luciferin-H EGE luminescence, 30 min; inhibition, % at 5 µM; actives 21% (n = 96,000);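 active = CYP2C19 inhibition above a set limit at 5 µM in the primary screen, cut at about 50% in these data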
# Numbers stand for hits; . = inactive; / = no result shown. Rule as the data show it, unless noted: active = inhibition above about 30%; inactive = the rest.
SMILES,CYP2C9 act,CYP2C9 inhib,CYP2C19 act,PostGolgi yeast,PostGolgi ctrl,CYP2C19 inhib
CCCCC(=O)Nc1ccc(C(=O)Nc2nnc(COC)s2)cc1,.,.,.,.,.,.
c1cncc(CNc2ccc3c(c2)OCO3)c1,.,83,.,.,.,89
CCOC(=O)N1CCN(C(=O)c2oc3ccc(S(=O)(=O)N4CC(C)CC(C)C4)cc3c2C)CC1 (stereo unspecified),.,51,.,.,.,61
CCN(CC)c1ccc2c(c1)CCCN2,/,/,/,.,.,/
O=C(OCCn1cncn1)c1cc2ccccc2oc1=O,.,.,.,.,.,.
Cc1c([C@H]2[C@@H](CC#N)C2(C)C)c2ccccc2n1C,.,.,.,.,.,.
O=C(Cn1nnc(-c2ccccc2-n2cnnn2)n1)N1CCCCC1,.,.,.,.,.,.
C(=N\N1CCN(Cc2ccccc2)CC1)/c1cccs1,.,.,.,.,.,60
COc1ccccc1NC(=O)N1CCn2c(nc3ccccc32)C1,.,.,.,.,.,.
